Experimental data: PubChem BioAssay AID1022 (Emory University Molecular Libraries Screening Center, 2008)
The whole screen tested about 220,000 compounds, of which about 3,300 (1.5%) were called active. For the sample, actives were picked, then their nearest neighbours and some compounds at random. A number with no mark means an inactive call.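 The calls were made as follows: active = compounds that cut the protein-peptide binding signal by more than 50% relative to plate controls in a single-dose test; inactive = the rest.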

molecular target: Induced myeloid leukemia cell differentiation protein Mcl-1 (Homo sapiens) (UniProt Q07820); test: disruptors of Mcl-1 and Noxa BH3 peptide – biochemical, TR-FRET, 1536-well, primary screen (AID 1022); conditions: TR-FRET Mcl-1/Noxa peptide binding, 2 h; at 21.7 µM; stronger effect = higher value;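 also: His-tagged Mcl-1 with rhodamine Noxa BH3 peptide and terbium anti-His antibody; 0% = Mcl-1 plus Noxa peptide wells and 100% = peptide-only wells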
Sequence (Q07820 whole entry, looked up): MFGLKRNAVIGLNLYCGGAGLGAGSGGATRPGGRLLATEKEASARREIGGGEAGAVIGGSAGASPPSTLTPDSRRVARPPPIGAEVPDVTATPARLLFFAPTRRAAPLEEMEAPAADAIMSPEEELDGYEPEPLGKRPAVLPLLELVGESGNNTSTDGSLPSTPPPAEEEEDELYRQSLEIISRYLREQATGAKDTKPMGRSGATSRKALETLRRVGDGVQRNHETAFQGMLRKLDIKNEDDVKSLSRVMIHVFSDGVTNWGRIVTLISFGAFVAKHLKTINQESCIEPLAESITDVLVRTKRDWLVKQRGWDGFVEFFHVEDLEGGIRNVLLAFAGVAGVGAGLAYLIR

| Compound | inhibition |
| --- | --- |
| CN(C(=O)COC(=O)c1cc(-c2ccco2)nc2ccccc12)C1CCS(=O)(=O)C1 (centres undefined) | 107% (active) |
| Cc1ccc(NC(=O)c2cc(-c3ccc(C)o3)nc3ccccc23)nc1 | 52.1% (active) |
| CCCN(CCC)S(=O)(=O)c1ccc(C(=O)NNC(=O)c2cc(OC)c(OC)c(OC)c2)cc1 | 14.9% |
| CCN(CC)CCCNC(=O)c1ccc2c(=O)n(Cc3ccc4c(c3)OCO4)c(=S)[nH]c2c1 | 25.2% |
| O=C(Nc1ccccc1)O/N=C1/CCCc2occc21 | 6.55% |
| Cc1ccc(CSc2nnc(-c3cnccn3)n2C)cc1 | 2.82% |
| C=CC(COCc1ccccc1)N(Cc1ccccc1)S(=O)(=O)c1ccccc1Br (centres undefined) | -9.99% |
| COc1ccc(NC(=S)NCC2CCN(c3ccc(OC)cc3)C2)cc1 (centres undefined) | 67.3% (active) |
| N/C(=N\OC(=O)CCn1cccc(C(F)(F)F)c1=O)c1ccc(OC(F)(F)F)cc1 | -5.59% |
| Cc1noc(C)c1S(=O)(=O)Nc1cc(C(F)(F)F)ccc1N1CCOCC1 | -6.09% |
| COC(=O)/C=C\C(=O)Nc1cccc([N+](=O)[O-])c1 | 64.5% (active) |
| Cc1cc(=O)[nH]c2nnnn12 | 0.51% |
| COc1cccc2c(O)cc(=O)n(C)c12 | -20.5% |
| C=CCNC(=S)N1CCc2[nH]c3ccccc3c2C1 | 2.21% |
| Cc1ccc(/C=C/C(=O)Nc2ccc([N+](=O)[O-])c(NC(=O)/C=C/c3ccc(C)o3)c2)o1 | 88.8% (active) |
| Cc1cccc2c1-c1sc(C(=O)NCCCN3CCc4ccccc4C3)cc1CO2 | 11% |
| Cn1cccc1/C=C1\SC(=O)N(CC(=O)Nc2ccc(F)cc2)C1=O | 12.7% |
| O=C(OC1CCCCC1=O)c1cccc(S(=O)(=O)NCc2ccccc2)c1 (centres undefined) | -5.3% |
| N#Cc1c(C(F)(F)F)cc(-c2ccc(Cl)cc2)nc1SCC(=O)O | 6.22% |
| CCN(CCNC(=O)C1=C(C)C(=O)OC12CCC(C)CC2)c1ccccc1 (centres undefined) | -5.12% |
| O=C(CN1CCN(c2ccc(O)cc2)CC1)Nc1cc(S(=O)(=O)N2CCOCC2)ccc1Cl | 49.8% |
| Cc1ccc(Cn2c(C)nc3c(c2=O)c2nc4ccccc4nc2n3Cc2ccco2)cc1 | 63.1% (active) |
| O=S(=O)(/C=C/c1ccccc1)NCCc1ccccn1 | 70% (active) |
| Cc1ccc(S(=O)(=O)NNC(=S)NC(C)(C)C)cc1 | -14.3% |

| Compound | inhibition |
| --- | --- |
| COC(=O)c1ccc(S(=O)(=O)NCc2ccccc2)n1C | 8.72% |
| O=C(COc1ccccc1[N+](=O)[O-])NC1CC1 | -42.2% |
| Cc1occc1C(=O)NNC(=S)NCC(C)C | -22.4% |
| NC(=O)c1ccc(NC(=O)COC(=O)c2ccc([N+](=O)[O-])cc2)cc1 | -10.3% |
| COC(=O)c1nc(NC(=O)c2ccc(C(C)(C)C)cc2)n[nH]1 | 69.2% (active) |
| Cc1c(C(=O)N/N=C/c2ccccc2)[nH]c2c([N+](=O)[O-])cccc12 | 21% |
| CN(C)c1ccc(C(CNC(=O)c2ccc(F)cc2)c2c[nH]c3ccccc23)cc1 (centres undefined) | 75.8% (active) |
| O=C(Nc1ccc(S(=O)(=O)Nc2nccs2)cc1)c1cc(-c2ccncc2)nc2ccccc12 | 89.7% (active) |
| O=S(=O)(c1cccc(-c2nnc3n2CCCCC3)c1)N1CCOCC1 | 3.07% |
| CN1CCN(c2ncc3c(n2)CC(c2ccccc2F)CC3=O)CC1 (centres undefined) | -10.3% |
| C=C(C)C(=O)Nc1cccc(C2=NOC3(C2)C[C@H](C(N)=O)N(C(=O)C(c2ccccc2)c2ccccc2)C3)c1 (some centres undefined) | 79.5% (active) |
| CCc1nnc(NC(=O)Cc2cccs2)s1 | 32.4% |
| O=C(CN1CCN(S(=O)(=O)/C=C/c2ccccc2)CC1)Nc1ccc(N2CCOCC2)cc1 | 9.11% |
| CC1=C(C(=O)Nc2ccccc2)C(c2ccco2)C(C#N)=C(SCC(N)=O)N1 (centres undefined) | 5.4% |
| CCOC(=O)c1sc2nc(CSCC(=O)OCc3ccc(C(=O)OC)o3)[nH]c(=O)c2c1C | 11.7% |
| O=C(CCn1nnc2ccccc2c1=O)N[C@@H](Cc1c[nH]c2ccccc12)C(=O)O | 18.9% |
| COc1ccc(/C=N/n2nnnc2N)cc1OC | -6.77% |
| Cc1ccc2c(c1)c1ncn(Cc3ccc(F)cc3)c(=O)c1n2C | -20.4% |
| O=C(CSc1nc2ccccc2s1)Nc1ccc(C(=O)O)cc1 | 2.75% |
| CCN(CC)C(=O)c1ccc(O)c(OC)c1 | 4.61% |
| Cc1onc(-c2ccccc2)c1C(=O)N=C(N)c1ccc(Cl)cc1 | 13.2% |
| Cc1ccc(N2NC(=O)/C(=C/C=C/c3ccco3)C2=O)cc1C | 6.33% |
| COC(=O)c1sc2[nH]c(=S)n(N)c(=O)c2c1C | 52.1% (active) |
| CCOC(=O)N1CCN(C(=O)c2ccc(S(=O)(=O)c3ccc(C)cc3)c(NC(C)=O)c2)CC1 | 2.03% |

| Compound | inhibition |
| --- | --- |
| NC(=O)c1c(NC(=O)CSc2nc(N)cc(=O)[nH]2)sc2c1CCCC2 | 39.5% |
| NC(=O)[C@H]1CC2(CC(c3cccc(NC(=O)[C@H]4CCC(=O)N4)c3)=NO2)CN1C(=O)c1ccccc1C(=O)c1ccccc1 (some centres undefined) | 3.36% |
| Cc1[nH]c2ccccc2c1/C=N\NC(=O)Cn1nnc(-c2ccccc2)n1 | 62.8% (active) |
| NC(=O)N/N=C\c1cccs1 | -22.2% |
| Cc1cc(NC(=O)Nc2ccc(Cl)cc2)n(-c2ccccc2)n1 | -3.74% |
| Cc1cc(C(=O)N/N=C/c2ccc(O)c([N+](=O)[O-])c2)c(C)n1-c1ccc(F)cc1 | 87.3% (active) |
| O=C(/C=C/c1ccc(Cl)c([N+](=O)[O-])c1)c1ccc(O)cc1 | -1.19% |
| O=C(N/N=C/c1ccccn1)c1cccnc1 | -27.9% |
| CC12CN3CCN(CC(C3)/C1=N\NC(=O)c1ccccc1N)C2 | 15.5% |
| Cc1nn(Cc2ccc(Cl)cc2)c(Cl)c1/C=N/NC(=O)c1cccnc1 | 27.5% |
| O=C(CSc1nnc(-c2ccco2)n1Cc1ccccc1)NC(=O)NCc1ccco1 | 31.8% |
| O=C(Nc1ccccc1C(F)(F)F)N1CCCC1c1cccnc1 (centres undefined) | -4.25% |
| O=C(CN1C(=O)/C(=C\c2ccccc2F)SC1=S)Nc1nc2ccccc2s1 | 11.5% |
| Cc1ccc(NN=Nc2nc3c([nH]2)c(=O)n(C)c(=O)n3C)cc1 | 55.6% (active) |
| Cn1nccc1NC(=O)CC(CC(=O)O)c1ccccc1 (centres undefined) | -13% |
| O=C1CCCC(O)=C1N=Nc1ccc2ncsc2c1 | 62.8% (active) |
| Cc1ccnc(Nc2nc3ccccc3s2)n1 | -8.28% |
| CC(=O)Nc1cccc(/C(C)=N/NC(=O)c2ccccc2Cl)c1 | 12.1% |
| C=CC1C(OC2OC(CO)C(O)C(O)C2O)OC=C(C(=O)OC)C1CC1CC(=O)CC(CC(=O)CCc2ccc(O)cc2)O1 (centres undefined) | 18.5% |
| Cc1ccc(S(=O)(=O)N/N=C\c2cc3c(cc2[N+](=O)[O-])OCO3)cc1 | 35.1% |
| CC(CCO)Nc1nc2c([nH]1)c(=O)n(C)c(=O)n2C (centres undefined) | -3.43% |
| CCNC(=O)CCc1nc(-c2ccc(C)cc2)no1 | -1.4% |
| C=CCn1c2ccccc2c2nnc(SC(CC)C(=O)Nc3nc(C)c(C(=O)OCC)s3)nc21 (centres undefined) | 11.2% |
| COc1ccccc1/C=C/C=N/NC(=O)CN1CCN(Cc2ccccc2)CC1 | 0.78% |

| Compound | inhibition |
| --- | --- |
| Cc1ccc(/C=C/C(=O)Nc2cc(S(=O)(=O)N3CCCCCC3)ccc2OCC(F)(F)F)o1 | 22.8% |
| CCOC(=O)c1cn[nH]c1NC(=S)Nc1ccccc1 | 18.3% |
| O=C(CSc1nnc(Nc2ccccc2)s1)Nc1cccnc1Cl | 9.43% |
| COc1ccccc1OCC(=O)O/N=C(\N)c1ccccn1 | 17.8% |
| C=CCN(c1ccccc1C(=O)NCC(=O)OCC)S(=O)(=O)c1ccc(C)cc1 | 8.19% |
| COCCn1c(SCC(=O)Nc2cc(OC)ccc2OC)nc2c(c1=O)SC(C)C2 (centres undefined) | 1.76% |
| Cc1nc(CNS(=O)(=O)c2cc([N+](=O)[O-])ccc2C)cs1 | -0.49% |
| Cc1cccc(NC(=O)CSc2nnc(CCNC(=O)OC(C)(C)C)o2)c1C | -10.6% |
| CCc1cc(C(=O)c2ccc(OC)cc2)c(NC(=O)CN2CCN(C)CC2)s1 | 0.41% |
| COc1cc(NC(=O)c2ccc(CNc3c(N4CCCC4)c(=O)c3=O)cc2)cc(OC)c1OC | 8.38% |
| COC(=O)CC1=NN(c2ccccc2)C(=O)C1 | 19.1% |
| CCCCCCCN=C(C)c1ccccc1O | -3.31% |
| CC1CCN(c2ccc([N+](=O)[O-])c(SCCO)c2)CC1 | -16% |
| O=C(C1=C(O)C(=O)N(Cc2ccccc2)C1c1ccco1)c1ccco1 (centres undefined) | 24.5% |
| O=C(NNC(=S)Nc1ccc(F)cc1)[C@H]1C[C@@H]1c1ccccc1 | -82.4% |
| COc1ccc(C(=O)O/N=C(\N)Cc2ccc(Cl)cc2Cl)cc1OC | 6.09% |
| CC(C)CCN1NC2(CCC(C)CC2)NC1=S (centres undefined) | 10.8% |
| Cc1nc(-c2ccc(Cl)cc2)sc1C(=O)NN | -14.8% |
| CN1CCN(c2ccc(S(=O)(=O)Nc3ccccc3)cc2[N+](=O)[O-])CC1 | -7.35% |
| CCn1c(-c2cc(OC)ccc2OC)csc1=Nc1c(C)n(C)n(-c2ccccc2)c1=O | 10.7% |
| Cc1cc(OCC(=O)NC2CCN(C)CC2)ccc1[N+](=O)[O-] | 55.3% (active) |
| COc1cc(C(=O)Nn2c(O)c(C3=c4ccccc4=NC3=O)sc2=S)ccc1O | 58.1% (active) |
